An excerpt weighted towards active compounds, which were near 4.1% of everything screened.
hcDAF-12 act: H. contortus DAF-12 activation, primary screen | activation, % at 6.8 µM | AID 652067 | HEK293 hcDAF-12 lit1-tk-luc reporter, luminescence; 0% DMSO, 100% Δ7-dafachronic acid | 1.4% of 370,000 active;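 active means activation above the mean of all tested compounds plus 3 SD, cut at about 5.5% in these data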;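 further: 100% = response to 3 µM Δ7-dafachronic acid high control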
DAX1 inh-1: DAX1 (NR0B1) inhibition, primary screen; HEK293T StAR-luciferase reporter, SF-1/DAX-1 repression relief; inhibition, % at 6.8 µM; 1.1% of 370,000 active;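 active means inhibition above the mean over all tested compounds plus 3 SD, cut at about 3.6% in these data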;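 further: 0% = DAX-1 cells with DMSO and 100% = cells lacking DAX-1 with DMSO; higher inhibition means more luminescence from relief of DAX-1 repression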
DAX1 inh-2: NR0B1 (DAX1) inhibition. P51843. HEK293 Gal4-DAX1 luciferase reporter, luminescence. inhibition, % at 6.75 µM. 0.99% of 340,000 active;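 active means inhibition above the mean over all tested compounds plus 3 SD, cut at about 4.2% in these data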;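 further: 0% = DAX1-transfected cells with DMSO and 100% = empty-vector control cells with DMSO; inhibition shows as a rise in luminescence from relieved DAX1 repression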
Target sequence (P51843 207-470 limits assumed): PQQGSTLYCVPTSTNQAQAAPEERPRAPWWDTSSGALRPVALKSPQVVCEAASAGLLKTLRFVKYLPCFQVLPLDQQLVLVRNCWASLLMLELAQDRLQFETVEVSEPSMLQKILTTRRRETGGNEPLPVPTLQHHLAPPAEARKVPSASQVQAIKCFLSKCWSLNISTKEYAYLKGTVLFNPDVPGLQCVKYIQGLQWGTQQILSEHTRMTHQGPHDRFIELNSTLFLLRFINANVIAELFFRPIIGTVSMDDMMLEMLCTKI
ssDAF-12 act: activates DAF-12 receptor from parasite S. stercoralis | activation, % at 6.8 µM | AID 652126 | 1% of 370,000 active | HEK293 ssDAF-12/GRIP1 lit1-tk-luc reporter, luminescence; % of 3 µM dafachronic acid response;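 active means activation above the mean over all tested compounds plus 3 SD, cut at about 0.9% in these data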;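 further: 0% = DMSO-only wells and 100% = 3 µM delta7-dafachronic acid wells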
hgDAF-12 ag: hgDAF-12 agonism, primary luciferase screen | activation, % at 6.8 µM | 1.8% of 370,000 active | HEK293 GAL4-hgDAF12 UAS-luciferase reporter, agonist luminescence; normalized to butyrate control;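 active means activation above a cutoff set at the mean of all screened compounds plus 3 SD, cut at about 10% in these data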;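 further: 0% = DMSO wells and 100% = sodium butyrate wells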
The depositor's hits bear a star; · = not tested or not shown.

SMILES	hcDAF-12 act	DAX1 inh-1	DAX1 inh-2	ssDAF-12 act	hgDAF-12 ag
O=C(N/N=C/c1ccc(O)c(Br)c1)c1cc2c(ccc3ccccc32)o1	1.5	1.1	0.4	-1.2	-3.8
C[C@@H]1OCN(C)[C@H]2C[C@H]3c4[nH]c5cccc(-c6ccc7c(c6)OCO7)c5c4CCN3C[C@@H]12	0.6	-0.5	·	-0.9	-1.2
O=C(O)CSCc1nc2scc(-c3ccccc3)c2c(=O)[nH]1	-1.1	0.0	5.8*	-1.4	2.8
O=C(NCC(c1ccco1)N1CCCC1)c1ccccc1Sc1ccc(C(F)(F)F)cc1[N+](=O)[O-] (stereo unspecified)	2.1	0.3	0.2	1.1*	1.6
CCOC(=O)C1=NOC(C(=O)NCc2ccccc2)(C(=O)c2ccc(OC)cc2)C1 (stereo unspecified)	2.1	0.2	·	-0.1	4.9
COc1ccc(-c2cc(-c3nnc(SCC(=O)Nc4ccc(-c5nc6ccc(C)cc6s5)cc4)n3N)[nH]n2)cc1	3.3	1.3	·	-0.3	12.9*
CCN(CC)C(=O)CC[C@@H]1CC[C@]2(CCCN(C(=O)C3CCCCC3)C2)O1	-1.8	-0.9	·	-1.2	3.1
CC1=NC(=O)C(N=Nc2ccccc2)N1c1ccccc1 (stereo unspecified)	5.2	0.7	4.6*	0.8	3.6
CN(C(=O)CNC(=O)c1ccccc1OCC(=O)Nc1ccc(Br)cc1)c1ccccc1	-2.9	-3.3	·	-2.0	1.2
CCN1CCN(c2nc(-c3cccnc3)nc3ccccc23)CC1	5.7*	1.4	0.0	-0.7	4.7
COc1ccc(C(CCOC(=O)Oc2ccccc2)c2cc(OC)c(OC)c(OC)c2)cc1 (stereo unspecified)	-3.0	-1.2	·	-2.0	0.5
COc1ccc(S(=O)(=O)N2N=C(c3cccc(NS(C)(=O)=O)c3)CC2c2ccco2)cc1 (stereo unspecified)	-2.4	-0.6	-0.8	-1.5	-2.4
CC(=O)c1cccc(NC(=O)c2ccc(CN3CCc4ccccc4C3)cc2)c1	-3.9	-1.7	-2.8	-2.3	-5.0
C=CCn1c(SCC(=O)NCCc2ccccc2)nc2c([nH]c3ccccc32)c1=O	4.8	-1.6	0.5	1.0*	1.6
Cn1nc(C(=O)OCC(=O)Nc2ccccc2[N+](=O)[O-])c2ccccc2c1=O	2.2	-0.3	-0.1	1.0*	0.0
Cc1ccsc1C(=O)OCc1nnc(-c2ccccc2)o1	1.0	4.0*	1.7	-0.8	2.1
CC(C)Oc1ccc(CCNC(=O)CC2C(=O)NCCN2C)cc1 (stereo unspecified)	-0.5	1.7	4.4*	-1.3	-0.9
CCOCC(=O)Nc1nc2ccccc2s1	2.5	0.6	0.9	-0.4	9.9
CCCCCCCCN1C(=O)[C@@H](CC(=O)N2CCCCC2)C[C@@]2(C(=O)OC)C1=C[C@H](COCc1ccccc1)O[C@@H]2C	5.8*	-0.5	·	-0.6	1.5
Cc1ccc(Cc2c(-c3ccccc3)nc3cc(C)c(Br)c(C)n23)cc1	2.5	-0.6	·	1.3*	5.9
Nc1[nH]c(C(=O)c2ccc(Br)cc2)c(-c2ccc(Cl)cc2Cl)c1C(=O)NCCc1c[nH]c2ccccc12	0.7	0.5	·	1.1*	1.2
COc1cccc(-c2coc3c(C)c4oc(=O)c(CCC(=O)O)c(C)c4cc23)c1	-2.4	-0.3	1.5	-1.4	-5.2
N/C(=N\OC(=O)c1ccc(Cl)cc1Cl)c1cccnc1	0.6	2.5	3.0	-0.6	11.4*
COc1ccccc1CC(=O)NCC(c1ccco1)N1CCCCC1 (stereo unspecified)	-2.2	0.9	4.6*	-2.2	2.8
COc1cccc(NC(=O)c2ccc3nc(C)sc3c2)c1	5.8*	1.2	5.5*	-0.5	8.4
SMILES	hcDAF-12 act	DAX1 inh-1	DAX1 inh-2	ssDAF-12 act	hgDAF-12 ag
Cc1ccc(NC(=O)c2cc(-c3ccco3)on2)cc1C	1.7	-0.2	2.4	-0.2	12.5*
CCOc1ccc(OCc2cccc(C(=O)N3CCCC3)c2)cc1	2.5	4.2*	-2.8	-0.7	10.1
COc1ccc(C(=O)NCC(=O)Nc2ccc(-c3ccccc3)cc2)cc1	1.7	0.4	1.4	-1.1	-1.0
Cc1ccc2oc(-c3cccc(NC(=O)C4CCCO4)c3)nc2c1 (stereo unspecified)	4.5	1.2	1.0	-0.1	3.8
CCc1ccccc1N(CC(=O)NC1CCCCC1)C(=O)CCCC(=O)Nc1ccccn1	-1.9	-0.3	2.5	-0.8	0.3
O=C(Nc1ccc2ccccc2c1)c1ccc(Cl)cc1Cl	5.4	2.4	0.2	0.2	10.7*
O=S1(=O)c2ccc(N3CCN(Cc4ccccc4F)CC3)cc2Oc2ccccc2CN1Cc1cn(Cc2ccc(C(F)(F)F)cc2)nn1	0.1	-0.1	·	-0.9	0.8
COc1ccc(CSc2nnc(C)s2)cc1F	0.7	2.4	0.3	-0.1	10.8*
COc1cc2c(cc1OC)C(=Cc1ccc(N(C)C)cc1)C=C2	-1.0	-0.8	0.6	-0.8	2.3
COc1cc(/C=N/NC(=O)CN2CCCCC2)ccc1OCc1ccc(Br)cc1	3.3	2.1	1.8	-0.1	11.8*
NNC(=O)c1ccc2c(c1)S(=O)(=O)NNC2=O	2.4	0.3	-1.1	-0.5	10.8*
Brc1ccc(-c2cn3c(n2)SCC3)cc1	2.2	1.3	0.4	-0.7	10.8*
COc1ccc(C)cc1Nc1n[n+](-c2ccccc2)c(-c2ccc(SC)cc2)s1	2.0	0.3	3.5	-0.4	11.5*
CC1CCN(C2=NC(=O)N(c3ccc(Br)cc3)C(=O)C2)CC1	0.1	-0.4	·	-0.3	2.5
CCCNC(=O)c1ccc2c(c1)S(=O)(=O)c1ccccc1C2=O	-1.4	0.1	-0.3	-0.9	-1.1
CCCCCn1nnnc1C1(C)Cn2nccc2C(=O)N1Cc1ccco1 (stereo unspecified)	-2.5	-0.2	·	-0.8	1.6
CCOC(=O)c1ccc(NC(=O)NC2=NCCS2)cc1	1.1	1.1	0.0	-0.6	11.2*
CCOc1ccccc1C(=O)Nc1ccc(S(=O)(=O)Nc2nccc(C)n2)cc1	6.2*	-0.1	0.3	-0.1	-1.6
O=Cc1nccc2ccccc12	1.1	2.0	0.2	0.3	-0.3
CCc1ccc(/C=C2\SC(=S)N(CCCC(=O)Nc3ccc(C(=O)O)cc3)C2=O)cc1	6.0*	-1.0	0.0	-0.9	-0.8
Cc1ccsc1/C=N/n1c(-c2ccccc2)n[nH]c1=S	0.2	-0.4	0.0	-1.3	2.1
CCC1CCCCN1C(=O)CSc1nnc2nc(C)cc(C)n12 (stereo unspecified)	-0.5	4.0*	-0.1	-1.7	1.4
COc1cccc(CC(=O)Nc2ncc(C)s2)c1	1.3	-0.3	-0.8	-0.2	1.7
NC(=O)c1cc(Cc2ccccc2)sc1NC(=O)c1ccco1	2.7	2.4	2.1	-0.3	12.8*
Cc1ccc(-c2nc3c(C)cc(Br)cn3c2Cc2ccsc2)cc1	3.1	-0.7	·	-0.1	10.6*
NS(=O)(=O)c1ccc(CNC(=O)C2CCCN2C(=O)c2cccs2)cc1 (stereo unspecified)	-0.2	0.8	0.9	-1.1	0.3
CC(=O)N1CCN(c2cc(-c3ccco3)nc3cc(-c4ccccc4)nn23)CC1	-3.2	·	·	-1.6	-3.4
O=C1NC[C@H](CCCCN2C[C@H](Cc3ccccc3)N(Cc3ccccc3)C(=O)C2=O)N(CCc2ccccc2)C1=O	-1.0	3.8*	·	-1.5	-0.3
O=C(O)c1ccccc1-n1ncc2c1/C(=C/c1ccc(Cl)cc1)CC2	-0.6	0.3	·	-0.9	-2.1

Screening results from PubChem BioAssay.
